ERAP1 HTS inh: ERAP1 (human) enzyme inhibition | recombinant ERAP1, Leu-AMC fluorescence, 60 min | inhibition, % at 10.7 µM | 340,000 tested, 0.15% active | AID 652197;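 active = mean replicate inhibition of at least 30%, or all replicates individually reaching that 30% level; inactive = mean below 30% and not every replicate reaching it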;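 note: 0% = neutral control wells and 100% = L-leucinethiol positive control wells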
PDI inh: inhibitors of human protein disulfide isomerase | P07237 | PDI insulin aggregation turbidity, A650, 90 min | inhibition, % at 10 µM | 350,000 tested, 0.052% active;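 active = mean inhibition across replicates of 30% or more, whatever share of single replicates reach that level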
Target sequence (P07237 whole entry, looked up): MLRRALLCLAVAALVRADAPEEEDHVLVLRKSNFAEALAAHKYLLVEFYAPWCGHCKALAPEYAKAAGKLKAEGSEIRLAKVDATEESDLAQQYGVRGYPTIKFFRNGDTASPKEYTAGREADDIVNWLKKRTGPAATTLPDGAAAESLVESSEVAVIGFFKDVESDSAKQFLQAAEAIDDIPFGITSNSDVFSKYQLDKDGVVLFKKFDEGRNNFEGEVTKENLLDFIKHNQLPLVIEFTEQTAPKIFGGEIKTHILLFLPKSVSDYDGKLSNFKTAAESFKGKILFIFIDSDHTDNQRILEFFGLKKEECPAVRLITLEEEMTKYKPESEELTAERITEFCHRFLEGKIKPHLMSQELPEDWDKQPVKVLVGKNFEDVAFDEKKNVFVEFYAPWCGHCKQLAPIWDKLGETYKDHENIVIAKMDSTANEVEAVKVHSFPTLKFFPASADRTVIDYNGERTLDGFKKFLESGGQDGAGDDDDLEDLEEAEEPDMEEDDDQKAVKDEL
DENV2 CPE: inhibitors of DENV2 cytopathic effect. AID 651640. CPE inhibition, % at 9.99 µM. DENV2-infected cells, cytopathic effect rescue, plate reader. 350,000 tested, 1.7% active; in the data active = CPE inhibition above about 20%, passing the limit was not always enough; tested in BHK-21 cells;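 note: 0% = median of neutral control wells and 100% = median of positive control wells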
ERp5 inh: inhibitors of human ERp5. Q15084. ERp5 insulin aggregation, absorbance 650 nm, 90 min. inhibition, % at 9.99 µM. 350,000 tested, 0.05% active;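 active = mean replicate inhibition above about 25%, with every replicate also reaching it, limit read from the data, passing the limit was not always enough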
AF4-AF9 inh: inhibitors of human MLL-AF4/AF9 interaction; AlphaScreen, biotin-AF4 peptide binding to FLAG-AF9; inhibition, % at 10 µM; 350,000 tested, 0.47% active; AID 651704;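 active = every replicate reaching a set inhibition limit, whatever the replicate mean, cut at about 25% in these data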;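 note: 0% = plate neutral control median and 100% = total signal loss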
* marks the source's active call; other numbers are inactive results; ? = inconclusive; · = not tested or not shown. A selection: hits, their analogues and other compounds. The true share with any hit is near 1.8%.

SMILES	ERAP1 HTS inh	PDI inh	DENV2 CPE	ERp5 inh	AF4-AF9 inh
Nc1nccnc1C(=O)OCC(=O)c1ccc[nH]1	-8	-2	33*	15	0
Cc1ccc(S(=O)(=O)Nc2ccc3c(c2)CC(=O)N([C@H](C)CO)C[C@H](C)[C@@H](CN(C)Cc2ccncc2)O3)cc1	2	·	-2	1	10
COc1ccc2c3c(n(C)c2c1)[C@@H](CO)N(Cc1ccccc1)CC31CCN(CC2CC2)CC1	·	·	4	·	3
CCC[N+](CC#Cc1ccccc1)(CCC)CC(=O)c1ccc(Cl)cc1	4	4	46*	1	-8
C[C@@H]1CN([C@@H](C)CO)C(=O)c2cc(C#CCN(C)C)cnc2O[C@H]1CN(C)C(=O)c1ccc2c(c1)OCO2	1	·	10	2	0
CC(/C=C/C(=O)c1ccc(C)cc1)=C\c1ccccc1	·	-1	·	·	·
COCCCN1C(=O)[C@@]2(Cc3ccccc31)c1ccccc1C(=O)N(Cc1ccccc1)[C@H]2c1ccc(CO)cc1	3	·	23*	1	-4
Cc1ccc(S(=O)(=O)NCC[C@@H]2CC[C@H](NC(=O)c3cnccn3)[C@@H](CO)O2)cc1	0	·	?	-3	-2
Cc1noc(C)c1NC(=O)N[C@@H]1C=C[C@@H](CC(=O)N2CCCCC2)O[C@H]1CO	-4	·	-1	-2	-2
CN1[C@H](C(=O)Nc2ccccc2)[C@@H](CO)[C@@H]2Cn3c(ccc(-c4ccccc4)c3=O)[C@@H]21	-2	·	3	·	1
O=C(C[C@H]1CC[C@@H]2[C@H](COC[C@@H](O)CN2CC2CCCC2)O1)NCC1CC1	3	·	?	-3	-1
Cc1ccc(S(=O)(=O)N(CC(O)CN2CCOCC2)c2cccc([N+](=O)[O-])c2)cc1 (configuration not stated)	0	-1	18	27*	-1
CCN(CC)CCNc1ccc(CO)c2sc3ccccc3c(=O)c12	4	-3	4	2	12
CCC(=O)Nc1ccc2c(c1)OC[C@H](C)NC[C@H](C)[C@H](OC)CN(C)C2=O	2	·	21*	-4	0
CC1C(=O)N(Cc2cn(CCC3OCCO3)nn2)CCS(=O)(=O)N1Cc1ccc(-c2cccc(N(C)C)c2)cc1 (configuration not stated)	15	2	21*	-3	5
C[C@@H]1CCCCO[C@H](CN(C)C(=O)Cc2ccccc2)[C@H](C)CN([C@@H](C)CO)C(=O)c2cc(NC(=O)Nc3ccc(C(F)(F)F)cc3)ccc2O1	1	·	44*	-3	1
Cc1ccc(S(=O)(=O)N(C)C)cc1NC(=O)[C@H](Cc1ccccc1)N1C(=O)c2ccccc2C1=O	9	-3	42*	1	3
C[C@@H](NC(=O)C[C@@H]1CC[C@@H](NC(=O)C2CCC2)[C@H](CO)O1)c1ccccc1	0	·	1	5	1
Cc1noc(C)c1NC(=O)N(C)C[C@@H]1OCCCC[C@@H](C)Oc2ccc(NC(=O)C3CCCCC3)cc2C(=O)N([C@H](C)CO)C[C@H]1C	3	·	-4	4	-3
CC(C)NC(=O)Nc1ccc2c(c1)C(=O)N([C@H](C)CO)C[C@H](C)[C@H](CN(C)C(=O)Nc1ccc3c(c1)OCO3)O2	1	·	0	10	-2
O=C(Cc1ccncc1)Nc1ccc2c(c1)[C@H]1C[C@H](CC(=O)N3CCc4ccccc4C3)O[C@H](CO)[C@H]1O2	0	·	3	-9	25*
CCOC(=O)C1=C(C)NC(=O)NC1c1ccc(N(CC)CC)cc1 (configuration not stated)	2	-4	8	-3	-1
Cc1ccc(S(=O)(=O)Nc2ccc3c(c2)C(=O)N([C@H](C)CO)C[C@@H](C)[C@@H](CN(C)C(=O)Nc2c(C)noc2C)O3)cc1	3	·	0	3	1
COCCN(C(=O)c1c(C)noc1C)c1c(N)n(CC(C)C)c(=O)[nH]c1=O	83*	7	?	·	1
CC(=O)OCO/N=[N+](\[O-])N1CCCC1	4	·	24*	-2	-5
C[C@H]1CCCCO[C@H](CN(C)C(=O)C2CCCCC2)[C@@H](C)CN([C@@H](C)CO)C(=O)c2cc(NS(=O)(=O)c3ccc(Cl)cc3)ccc2O1	1	·	-7	1	5
Cn1cc(C=C2C(=O)OC3(CCCCC3)OC2=O)c2ccccc21	-2	-5	4	2	26*

From PubChem BioAssay
